Assays:
Assay type in all cases: functional
[1] = test system: Plasmodium falciparum; test: GSK_TCMDC: Inhibition of Plasmodium falciparum 3D7 in whole red blood cells, using parasite LDH activity as an index of growth. Test compounds present at 2uM
[2] = test system: Plasmodium falciparum; test: GSK_TCMDC: Inhibition of Plasmodium falciparum Dd2 in whole red blood cells, using parasite LDH activity as an index of growth. Test compounds present at 2uM
[3] = test system: HepG2; test: GSK_TCMDC: Percent inhibition of human HepG2 cell line. Test compounds present at 10uM.

Structure (SMILES) | Inhibition [1] | Inhibition [2] | Inhibition [3]
CC(N)(Cc1ccc(O)cc1)c1nnn[nH]1 (stereo not drawn) | 93% | 2% | 7%
CCCCCCCN1CCC(CC(=O)Nc2ccnc3ccc(OC)cc23)CC1 | 97% | 52% | 15%
CCC(CC(C)C(=O)O)=C(c1ccccc1)c1ccccc1 (stereo not drawn) | 98% | 1% | 12%
O=C(Nc1nc2cc(S(=O)(=O)NCCc3cccc(F)c3)ccc2n1CCCn1ccnc1)c1ccc(Cl)cc1.O=C(O)C(F)(F)F | 90% | 8% | 0%
O=C(Nc1cccc(CN2CCN(Cc3ccc(O)cc3)CC2)c1)c1cc2ccccc2s1.O=C(O)C(F)(F)F | 100% | 26% | 15%
COc1ccc(CNCc2ccsc2)cc1-c1ccc(OC)c(S(=O)(=O)NCCN2CCCC2)c1.O=C(O)C(F)(F)F | 97% | 62% | 18%
Cc1cc2ccccc2n1CC(=O)N1CC(C(=O)N2CCCCC2)Oc2ccccc21 (stereo not drawn) | 99% | 77% | 0%
O=C(Nc1cccc(C(F)(F)F)c1)c1cccc(S(=O)(=O)NCC2CCCN(Cc3ccccc3)C2)c1.O=C(O)C(F)(F)F (stereo not drawn) | 94% | 3% | 17%
O=C(/C=C/c1ccc(Cl)c(Cl)c1)NCCCCCN1CCC(CCCNC(=O)Nc2ccc(C(F)(F)F)cc2)CC1 | 91% | 19% | 0%
CC12CCC(C(=O)N(CC(O)Cn3c4ccc(Cl)cc4c4cc(Cl)ccc43)C1=O)C2(C)C (stereo not drawn) | 100% | 99% | 0%
O=C(Nc1ccc(Cl)cc1)Nc1cccc(-c2cccc(-c3nc4cc(F)ccc4[nH]3)c2)c1 | 100% | 84% | 79%
O=C(Nc1ccc(Br)cc1)N(CCN1CCOCC1)CC(O)COCc1ccc(Cl)c(Cl)c1.O=C(O)C(F)(F)F (stereo not drawn) | 94% | 52% | 16%
O=C(/C=C/c1ccc(Cl)c(Cl)c1)NCCCCCCN1CCCN(C(=O)Nc2ccc(F)c(Cl)c2)CC1 | 98% | 1% | 30%
Cc1n[nH]c2cc(Nc3ccnc(Nc4ccc(CN5CCOCC5)cc4)n3)ccc12 | 97% | 5% | 22%
CCCN1CCN(CC(O)CNC(=O)Nc2ccc(Cl)cc2)CC1.O=C(O)C(F)(F)F (stereo not drawn) | 100% | 100% | 6%
COc1ccc2nccc([C@@H](O)CN3CCC(NC(=O)COc4nc(SCc5ccc(F)cc5)nc5c4CCC5)CC3)c2c1 | 96% | 78% | 29%

Structure (SMILES) | Inhibition [1] | Inhibition [2] | Inhibition [3]
CN(C)c1nc(NN=Cc2cc(Cl)ccc2O)nc(Nc2ccc(F)cc2)n1 | 94% | 46% | 32%
COc1cc2ccccc2c(OC)c1CCNCCCCNCCc1c(OC)cc2ccccc2c1OC.CS(=O)(=O)O | 99% | 30% | 100%
Cc1cc(N/N=C/c2ccccc2[N+](=O)[O-])c2cc(C(F)(F)F)ccc2n1 | 97% | 39% | 0%
N=C(N)CCN(Cc1ccc(Cl)cc1)c1ccc(Cl)cc1 | 96% | 92% | 22%
O=[N+]([O-])c1cccc(-n2nc(NCc3ccc(Cl)cc3)nc2-c2ccc(F)c(C(F)(F)F)c2)c1 | 98% | 93% | 6%
COCCOc1ccc(C(F)(F)F)cc1NC(=O)Cc1c(F)cccc1Cl | 88% | 74% | 18%
COc1ccc(Nc2ncc(C#N)c(Nc3ccccc3C(N)=O)n2)cc1N1CCN(C)CC1.Cl | 93% | 97% | 56%
O=C(/C=C/c1ccc(Cl)c(Cl)c1)NCCCCCN1CCCN(C(=O)Nc2cc(F)cc(F)c2)CC1 | 94% | 1% | 4%
Cc1cc(OCCCN2CCCCC2)ccc1NC(=O)COc1ccc(Cl)cc1C(=O)c1cc(C#N)cc(C(F)(F)F)c1 | 87% | 7% | 23%
COc1ccc(NC(=O)[C@H](Cc2ccccc2)Nc2cc(C)nc(NCCc3ccccc3OC)n2)cc1.O=C(O)C(F)(F)F | 100% | 83% | 10%
CN(Cc1ccccc1)C1CCCN(c2cc(NC(=O)c3ccc(F)cc3)ccn2)C1.O=C(O)C(F)(F)F (stereo not drawn) | 93% | 95% | 7%
NC1=NC2(CCCCC2)N(OCCCCCCN2C(=O)c3ccccc3C2=O)C(N)=N1 | 98% | 16% | 20%
CC(C)C[C@H](NC(=O)c1ccc(OCCN2CCOCC2)cc1)C(=O)N[C@H](/C=N/N1CCN(C)C1=O)CCc1ccccc1 | 90% | 65% | 3%
COc1ccc(C2=CCN(c3ccc(Cl)c(Cl)c3)C2=O)cc1OCCN1CCCCC1.Cl | 97% | 99% | 19%
CS(=O)(=O)CCNCc1ccc(-c2ccc3ncnc(Nc4ccc(OCc5ccccc5)c(Cl)c4)c3c2)o1.Cl [GW574783B] | 100% | 76% | 4%
